From PubChem BioAssay (NCI) come the findings set out here.

Compounds without any hit were thinned out: in the full panel of roughly 79,000, 15% have a hit. Unmarked numbers belong to inactive results. Calls of active or inactive are those of the source. Cut-off read from the data, not from the text of the source: active = growth inhibition above about 70%; inactive = the rest.

A short description of experiment [1]: NCI Yeast Anticancer Drug Screen. Data for the rad50 strain (AID 155).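 Note: 0% = growth of vehicle-only cultures of the same strain.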 To be noted: S. cerevisiae rad50 strain growth inhibition; at 50.0 µM; stronger effect = higher value. Put shortly: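 Vehicle-treated cultures provide the reference for the growth inhibition reported for compound-exposed, repair-deficient yeast.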
The nature of experiment [2]: NCI Yeast Anticancer Drug Screen. Data for the mec2-1 strain (AID 157). To be noted: S. cerevisiae mec2-1 strain, at 50.0 µM, stronger effect = higher value. In a few lines:
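Cells of the genetically defined mec2-1 yeast strain are incubated with test compound. Inhibition of growth is calculated against vehicle-treated controls.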

A short description of experiment [3]: NCI Yeast Anticancer Drug Screen. Data for the sgs1 mgt1 strain (AID 161).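 Note: 0% = growth of cultures given vehicle only.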 To be noted: S. cerevisiae sgs1 mgt1 strain, at 50.0 µM, stronger effect = higher value. In a few lines:
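Mutant yeast exposed to compound; growth scored against vehicle-only wells.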

Experiment [4] is described as follows: NCI Yeast Anticancer Drug Screen. Data for the cln2 rad14 strain (AID 165).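 Note: 0% = growth equal to vehicle treated cultures.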 To be noted: S. cerevisiae cln2 rad14 strain, at 50.0 µM, stronger effect = higher value. In a few lines:
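The screen exposed genetically defined yeast (cln2 rad14) to test compounds and scored growth inhibition relative to vehicle-treated controls.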

A short description of experiment [5]: NCI Yeast Anticancer Drug Screen. Data for the bub3 strain (AID 167). To be noted: S. cerevisiae bub3 mutant strain, at 50.0 µM, stronger effect = higher value. Put shortly:
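Mutant yeast screening strain plus compound; vehicle-treated cultures serve as the 0% inhibition reference.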

Experiment [6] in a line: NCI Yeast Anticancer Drug Screen. Data for the mlh1 rad18 strain (AID 175). To be noted: S. cerevisiae mlh1 rad18 strain growth inhibition; at 50.0 µM; stronger effect = higher value. Put shortly: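 Compound-treated yeast growth, normalised to vehicle controls. Strain bears defined DNA repair mutations.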

With `O=NNc1cnc2ccccc2n1`, the growth inhibition in experiment [1] is 48.5%; in experiment [2], -0.25%; in experiment [3], -9.75%; in experiment [4], -5.4%; in experiment [5], -38.2%; in experiment [6], 12.2%.

As for `COc1cc2c(cc1O)CC1c3c(cc(O)c(OC)c3-2)CCN1C` (stereo not drawn), the growth inhibition in experiment [1] is 1.55%; in experiment [2] it was -8.45%; in experiment [3] it was -10.8%; in experiment [4] it was -15.8%; in experiment [5] it was -26.1%; in experiment [6], 2.85%.

As to `CC1=C2C(=O)C(C)(C)C=C2C(=O)[C@](C)(O)C12CC2`, the growth inhibition was 66.4% in experiment [1]; 47.1% in experiment [2]; 68% in experiment [3]; 55.2% in experiment [4]; -5.95% in experiment [5]; 5.4% in experiment [6].

`O=C(c1ccccc1)N1CC1`: the growth inhibition is 6.1% in experiment [1]; 33.9% in experiment [2]; -22.1% in experiment [3]; 35.5% in experiment [4]; -3.8% in experiment [5]; 0.35% in experiment [6].

On to `N.N.N.N.O=C([O-])CCl.O=C([O-])CCl.[Co+3].[O-][Cl+3]([O-])([O-])[O-]`, for which the growth inhibition in experiment [1] is -32.1%; in experiment [2] it was -0.45%; in experiment [3], -30.4%; in experiment [4], 26.7%; in experiment [5], -6.5%; in experiment [6] it was -17.5%.

For `[Fe+2].[c-]1[c-][c-][cH-][c-]1.[c-]1[c-][c-][cH-][c-]1.c1cc[c]([Pb]([c]2ccccc2)[c]2ccccc2)cc1`, the growth inhibition was 66.5% in experiment [1]; 85% (active) in experiment [2]; 83.9% (active) in experiment [3]; 65.5% in experiment [4]; 78.3% (active) in experiment [5]; 87.8% (active) in experiment [6].

Consider `CCN1CC2CCC1C2` (stereo not drawn), for which the growth inhibition in experiment [1] is 5.2%; in experiment [2] it was -3.05%; in experiment [3], -14.5%; in experiment [4], 5.5%; in experiment [5] it was 3.7%; in experiment [6], 4.35%.

Consider `CC[C@@H]1[C@H]2C[C@H]3[C@@H]4N(C)c5ccccc5[C@]45C[C@@H](C2[C@H]5O)N3[C@H]1O` (stereo partly drawn), for which the growth inhibition in experiment [1] is -12.4%; in experiment [2], -6.15%; in experiment [3] it was -5.15%; in experiment [4], 5.05%; in experiment [5], -13.7%; in experiment [6], 15.6%.

Turning to `Cc1c2ccccc2c(C)c2c1cc[n+]1ccccc21`, the growth inhibition in experiment [1] was 14.1%; in experiment [2] it was -1.35%; in experiment [3] it was 15.2%; in experiment [4] it was 0.05%; in experiment [5] it was 1.05%; in experiment [6], 1.8%.

In the case of `CC(=O)[CH-]C(C)=O.CC(=O)[CH-]C(C)=O.CC(=O)[CH-]C(C)=O.[Cl-].[Hf+4]`, the growth inhibition was 3.85% in experiment [1]; -1.25% in experiment [2]; -16.6% in experiment [3]; 21.4% in experiment [4]; -9.75% in experiment [5]; -6.35% in experiment [6].

On to `CCC(Br)(CC)C(=O)NC(N)=O`, for which the growth inhibition in experiment [1] is 13.1%; in experiment [2] it was -23.8%; in experiment [3], -13.9%; in experiment [4], -16.4%; in experiment [5], -10.8%; in experiment [6], -6.05%.

In the case of `O=C(Nc1cccc(Cl)c1Cl)C(Cl)(Cl)Cl`, the growth inhibition in experiment [1] was 11.8%; in experiment [2], 20.9%; in experiment [3], 19.4%; in experiment [4], 6.35%; in experiment [5], 31.2%; in experiment [6], 28.8%.

On to `CC1(C)C(=O)/C(=N\O)C[C@@]2(C)C1=CC[C@@H]1[C@@H]2CC[C@]2(C)C(=O)/C(=N/O)C[C@@H]12`, for which the growth inhibition in experiment [1] was 1.55%; in experiment [2], -5.25%; in experiment [3] it was -0.05%; in experiment [4], -45.1%; in experiment [5], -1%; in experiment [6], -12.1%.

For `NNc1ccc([N+](=O)[O-])cc1`, the growth inhibition in experiment [1] is 23.9%; in experiment [2], 26.3%; in experiment [3], 40.9%; in experiment [4] it was -10.3%; in experiment [5], 54.9%; in experiment [6], 51.6%.

In the case of `N=C(N)N.[O]=[Cr](=[O])([OH])[OH]`, the growth inhibition in experiment [1] is 29.4%; in experiment [2], -39.9%; in experiment [3], 37.5%; in experiment [4] it was 10.6%; in experiment [5] it was 26.8%; in experiment [6], 30.6%.

As to `C=CC1CN2CCC1CC2C(O)c1ccnc2ccccc12` (stereo not drawn) (tested in a mixture with another compound), the growth inhibition in experiment [1] is -3.9%; in experiment [2], -17.1%; in experiment [3], -5.4%; in experiment [4], -4.05%; in experiment [5], -1.4%; in experiment [6] it was 1.75%.

Regarding `Nc1cc(N=Nc2ccc([As](=O)(O)O)cc2)ccc1O`, the growth inhibition in experiment [1] is 7.95%; in experiment [2], 13.4%; in experiment [3], -5.2%; in experiment [4], 11%; in experiment [5], 16.6%; in experiment [6], 16.9%.

With `[Se]=P(c1ccccc1)(N1CC1)N1CC1`, the growth inhibition in experiment [1] was 33.2%; in experiment [2], 10.2%; in experiment [3] it was 11.8%; in experiment [4] it was 3.55%; in experiment [5] it was -1.3%; in experiment [6], 6.85%.

Turning to `O=C(OCC1CCCN2CCCCC12)c1ccncc1` (stereo not drawn), the growth inhibition in experiment [1] was 4.9%; in experiment [2], 2.9%; in experiment [3] it was 48.4%; in experiment [4], 15.4%; in experiment [6] it was 2.35%.

Regarding `CC(CCOc1ccc2ccc(=O)oc2c1)C1=CC(=O)C(C)(C)O1` (stereo not drawn), the growth inhibition in experiment [1] is -6.1%; in experiment [2], -8.3%; in experiment [3], 21.1%; in experiment [4], 0.05%; in experiment [6] it was -44.1%.
